{"source": "paper PMC4336329", "about": "(PLoS ONE, 2015)", "note": "Out of some 310,000 compounds screened, about 14,000 (4.5%) showed an effect of 50% or more. The effect is printed as a negative number. Shown is part of a subset that was picked to be rich in strong results.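 Further: peak tail current of the secondary pulse compared with the same well before compound.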", "data": [{"biological_target": "human ether-à-go-go-related gene (hERG) potassium channel (human, UniProt Q12809)", "sequence (Q12809 whole entry, looked up)": "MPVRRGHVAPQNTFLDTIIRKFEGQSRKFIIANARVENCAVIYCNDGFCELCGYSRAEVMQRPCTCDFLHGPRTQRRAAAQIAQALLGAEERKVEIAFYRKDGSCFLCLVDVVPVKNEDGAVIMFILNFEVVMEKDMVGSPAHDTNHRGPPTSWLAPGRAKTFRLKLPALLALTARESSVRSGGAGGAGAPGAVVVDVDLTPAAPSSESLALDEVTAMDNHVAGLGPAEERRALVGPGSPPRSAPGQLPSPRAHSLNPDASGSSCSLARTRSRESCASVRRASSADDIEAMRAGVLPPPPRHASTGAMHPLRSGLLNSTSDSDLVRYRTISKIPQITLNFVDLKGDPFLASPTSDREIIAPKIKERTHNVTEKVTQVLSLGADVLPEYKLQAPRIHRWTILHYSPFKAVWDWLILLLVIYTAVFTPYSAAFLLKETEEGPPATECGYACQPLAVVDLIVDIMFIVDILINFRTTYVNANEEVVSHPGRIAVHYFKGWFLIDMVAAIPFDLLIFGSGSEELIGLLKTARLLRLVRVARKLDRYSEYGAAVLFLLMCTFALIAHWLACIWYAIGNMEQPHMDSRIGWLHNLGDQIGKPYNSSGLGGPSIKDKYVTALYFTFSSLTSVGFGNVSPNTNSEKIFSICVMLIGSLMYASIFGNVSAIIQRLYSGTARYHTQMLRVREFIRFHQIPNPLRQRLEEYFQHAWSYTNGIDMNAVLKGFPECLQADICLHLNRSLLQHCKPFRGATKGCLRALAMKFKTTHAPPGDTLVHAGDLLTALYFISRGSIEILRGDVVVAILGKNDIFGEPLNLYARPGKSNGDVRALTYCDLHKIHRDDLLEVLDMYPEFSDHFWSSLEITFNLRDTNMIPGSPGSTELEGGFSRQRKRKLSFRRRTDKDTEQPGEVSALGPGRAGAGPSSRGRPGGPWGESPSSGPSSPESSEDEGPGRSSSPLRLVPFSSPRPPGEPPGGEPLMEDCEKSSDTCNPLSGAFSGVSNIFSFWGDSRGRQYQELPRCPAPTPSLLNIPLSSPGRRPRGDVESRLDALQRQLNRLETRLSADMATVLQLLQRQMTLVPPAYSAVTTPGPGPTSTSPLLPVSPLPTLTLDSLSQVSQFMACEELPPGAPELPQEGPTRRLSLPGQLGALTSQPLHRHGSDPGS", "assay": "primary screen, population patch clamp on CHO cells stably expressing hERG; higher = less effect of the substance", "units": {"hERG current change (%, negative = inhibition) at 10uM": "%"}, "values": [{"smiles": "CCOc1cc(C(=S)N2CCCC2)ccc1OC(=O)Cc1ccc(F)cc1", "hERG current change (%, negative = inhibition) at 10uM": 7.36}, {"smiles": "CCN(CC)S(=O)(=O)c1ccc(OC)c(NC(=O)CSc2cc(C)ccc2C)c1", "hERG current change (%, negative = inhibition) at 10uM": -13.3}, {"smiles": "CNC(=O)COc1coc(CN2CCN(c3ccc(OC)cc3)CC2)cc1=O", "hERG current change (%, negative = inhibition) at 10uM": 1.11}, {"smiles": "O=c1cc2c(nn1Cc1ccccc1)-c1ccccc1CC2", "hERG current change (%, negative = inhibition) at 10uM": -17.6}, {"smiles": "NC(=O)C1CCN(C(=O)c2ccc3c(c2)S(=O)(=O)c2ccccc2C3=O)CC1", "hERG current change (%, negative = inhibition) at 10uM": 2.8}, {"smiles": "Cc1ccc2occ(CN3CC4CC(C3)c3cccc(=O)n3C4)c(=O)c2c1", "note": "(stereo not shown)", "hERG current change (%, negative = inhibition) at 10uM": -63.9}, {"smiles": "Cc1ccc2nc(NCc3ccccc3)c(C=NCc3cccnc3)c(=O)n2c1", "hERG current change (%, negative = inhibition) at 10uM": 3.39}, {"smiles": "CCS(=O)(=O)NC(C)C(c1cccs1)N1CCN(c2ccc(OC)cc2)CC1", "note": "(stereo not shown)", "hERG current change (%, negative = inhibition) at 10uM": -7.31}, {"smiles": "CC(C)N1CCC(N2CCN(C/C=C/c3ccc(F)cc3)CC2CCO)CC1", "note": "(stereo not shown)", "hERG current change (%, negative = inhibition) at 10uM": -6.87}, {"smiles": "O=C(c1oc2ccccc2c1CSCc1ccccc1)N1CCN(c2ncccn2)CC1", "hERG current change (%, negative = inhibition) at 10uM": 1.59}, {"smiles": "C/C(=C\\c1ccc(Br)cc1)C(=O)c1c(C)cc(C)[nH]c1=O", "hERG current change (%, negative = inhibition) at 10uM": 8}, {"smiles": "COCCC1CCCCN1C(=O)c1cccc(OC2CCN(C3CCCC3)CC2)c1", "note": "(stereo not shown)", "hERG current change (%, negative = inhibition) at 10uM": 17.6}, {"smiles": "CC(=O)Nc1ccc(NC(=O)C(C)OC(=O)C(C)SCC(=O)Nc2ccc(F)cc2)cc1", "note": "(stereo not shown)", "hERG current change (%, negative = inhibition) at 10uM": 12}, {"smiles": "Cc1ccc(NC(=O)CSc2nnc3ccc(-c4cccnc4)nn23)cc1", "hERG current change (%, negative = inhibition) at 10uM": -49.3}, {"smiles": "Cc1[nH]nc2c1C(c1ccsc1C)C(C#N)=C(N)O2", "note": "(stereo not shown)", "hERG current change (%, negative = inhibition) at 10uM": 2.25}, {"smiles": "CCOC(=O)C1CN(S(=O)(=O)c2ccc(C)cc2)c2cc(S(=O)(=O)CC)ccc2O1", "note": "(stereo not shown)", "hERG current change (%, negative = inhibition) at 10uM": -41}, {"smiles": "COc1ccc(Cl)cc1C(=O)N1CCC2(CC1)CC(=O)c1ccccc1O2", "hERG current change (%, negative = inhibition) at 10uM": -80.5}, {"smiles": "Cc1cccc(NC(=O)CSc2nncn2-c2ccccn2)c1", "hERG current change (%, negative = inhibition) at 10uM": -1.31}, {"smiles": "CC(=O)c1c(N2CCN(Cc3ccccc3)CC2)[nH]c(-c2ccccc2)nc1=S", "hERG current change (%, negative = inhibition) at 10uM": 2.17}, {"smiles": "Cc1cc(C(F)F)n2ncc(C(=O)NC3CCCCCC3)c2n1", "hERG current change (%, negative = inhibition) at 10uM": -11.5}, {"smiles": "O=C(NCc1ccccn1)C1CCN(C(=O)c2cc3sccc3n2Cc2ccc(F)cc2)CC1", "hERG current change (%, negative = inhibition) at 10uM": -46.5}, {"smiles": "COc1ccc(C(=O)NC2CC2)cc1OC1CCN(Cc2ccccc2F)CC1", "hERG current change (%, negative = inhibition) at 10uM": -78}, {"smiles": "CCOC(=O)N1CCN(C(=O)C2CCN(c3nnc(-n4cccc4)s3)CC2)CC1", "hERG current change (%, negative = inhibition) at 10uM": -57.1}, {"smiles": "COc1cccc(C2=NC(C)(C)NC(c3ccccc3O)C2)c1", "note": "(stereo not shown)", "hERG current change (%, negative = inhibition) at 10uM": 2.64}, {"smiles": "Cc1ccc(S(=O)(=O)c2nc(Nc3nccs3)sc2Cl)cc1", "hERG current change (%, negative = inhibition) at 10uM": 11.6}, {"smiles": "CCN1CCN(c2cc(C)nc(-c3ccccc3O)n2)CC1", "hERG current change (%, negative = inhibition) at 10uM": -58.9}, {"smiles": "CCCCNc1nc2c(c(=O)[nH]c(=O)n2C)n1CCOc1ccccc1", "hERG current change (%, negative = inhibition) at 10uM": 3.6}, {"smiles": "COc1cc2cc(CCCOC(=O)c3cccc(Br)c3)oc(=O)c2cc1OC", "hERG current change (%, negative = inhibition) at 10uM": -2.2}, {"smiles": "Cc1c(C(=O)N2CC(C)OC(C)C2)sc2nc(-c3ccccc3)cn12", "note": "(stereo not shown)", "hERG current change (%, negative = inhibition) at 10uM": -15.2}, {"smiles": "Cc1ccccc1NC(=O)COC(=O)c1cc(=O)c2ccccc2o1", "hERG current change (%, negative = inhibition) at 10uM": -67.4}, {"smiles": "CCO[C@@H]1OC(C(=O)N2CCOCC2)=C[C@H](C2CC2)[C@H]1CCCO", "hERG current change (%, negative = inhibition) at 10uM": 11.6}, {"smiles": "CC(C)c1ccc(NC2CCCN(C(=O)c3n[nH]c4c3CCC4)C2)cc1", "note": "(stereo not shown)", "hERG current change (%, negative = inhibition) at 10uM": 5.38}, {"smiles": "O=C(NCCCO)C(=O)NCC1OCCCN1S(=O)(=O)c1cccs1", "note": "(stereo not shown)", "hERG current change (%, negative = inhibition) at 10uM": -10.6}, {"smiles": "COc1ccc(CNc2ccc(S(N)(=O)=O)cc2)cc1", "hERG current change (%, negative = inhibition) at 10uM": -52.6}, {"smiles": "CC(C)c1nnc(NC(=O)CCC(=O)NCc2ccccc2Cl)s1", "hERG current change (%, negative = inhibition) at 10uM": 11.2}, {"smiles": "CCOC(=O)N1CCC(N2Cc3cccc(C(=O)N4CC(C)CC(C)C4)c3C2=O)CC1", "note": "(stereo not shown)", "hERG current change (%, negative = inhibition) at 10uM": 6.31}, {"smiles": "CCN(CC)CCN(Cc1cc2cccc(C)c2[nH]c1=O)C(=S)Nc1ccccc1", "hERG current change (%, negative = inhibition) at 10uM": -66.2}, {"smiles": "OC(CN1CCN(c2ccccc2)CC1)Cn1c2ccccc2c2ccccc21", "note": "(stereo not shown)", "hERG current change (%, negative = inhibition) at 10uM": 9.1}, {"smiles": "N#Cc1ccccc1NC(=O)CN1CCOCC1", "hERG current change (%, negative = inhibition) at 10uM": 13.4}, {"smiles": "O=C(Nc1nnc(S(=O)(=O)N2CCOCC2)s1)c1ccccc1Br", "hERG current change (%, negative = inhibition) at 10uM": 4.05}, {"smiles": "O=C(Nc1ccc(Cl)cc1)C1=Cc2ccccc2OC1", "hERG current change (%, negative = inhibition) at 10uM": -9.34}, {"smiles": "O=C(Cn1[nH]c(=O)c2ccccc2c1=O)N1CC=C(c2ccccc2)CC1", "hERG current change (%, negative = inhibition) at 10uM": -4.76}, {"smiles": "Cc1nc2cc(NS(=O)(=O)c3c(C)c(C)cc(C)c3C)ccc2s1", "hERG current change (%, negative = inhibition) at 10uM": 3.47}, {"smiles": "COC(=O)c1ccc(OC)c(CSc2nnc(-c3ccc(C(C)(C)C)cc3)o2)c1", "hERG current change (%, negative = inhibition) at 10uM": 9.83}, {"smiles": "Cc1ccccc1C(=O)NC1CCN(Cc2nnnn2Cc2ccccc2)CC1", "hERG current change (%, negative = inhibition) at 10uM": -47.8}, {"smiles": "CCN(CC(=O)NCc1ccc(F)cc1)C(=O)c1oc2ccccc2c1C", "hERG current change (%, negative = inhibition) at 10uM": -43.9}, {"smiles": "COc1ccc(NC2CCCN(C(=O)C3(C)CCCCC3)C2)cc1OC", "note": "(stereo not shown)", "hERG current change (%, negative = inhibition) at 10uM": 11.3}, {"smiles": "Cc1sc2nc(COC(=O)c3cccc(OC(F)F)c3)[nH]c(=O)c2c1C", "hERG current change (%, negative = inhibition) at 10uM": 0.0335}, {"smiles": "O=c1[nH]c(=O)n(Cc2ccco2)c(O)c1C=NC1CC1", "hERG current change (%, negative = inhibition) at 10uM": 9.35}, {"smiles": "Cc1ccc(NC(=O)[C@H](NC(=O)[C@@H]2Cc3ccccc3CN2)c2ccccc2)c(C)c1", "hERG current change (%, negative = inhibition) at 10uM": -60.7}, {"smiles": "COc1ccc(CC(C)CC(=O)NCCc2ccc(OC)c(OC)c2)cc1", "note": "(stereo not shown)", "hERG current change (%, negative = inhibition) at 10uM": 18.9}, {"smiles": "Brc1ccc(C2C3=C(Nc4ncnn42)c2ccccc2OC3c2ccncc2)cc1", "note": "(stereo not shown)", "hERG current change (%, negative = inhibition) at 10uM": -32}]}]}
